# Assay outcomes: PubChem BioAssay, Broad Institute
# Shown is part of a subset that was picked to be rich in hits.
# miR-122 inh – activators of miR-122 sensor in Huh7 cells | Huh7 psiCHECK-miR122 Renilla luciferase sensor, 48 h | activation, % at 12.5 µM | 0.14% of 340,000 active | AID 623901;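 active means mean activation of 30% or more, with every replicate also reaching 30%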;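 further: 0% = median of neutral control wells and 100% = median of positive control wells; higher luciferase signal means stronger suppression of miR-122 activity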
# Starred values were filed as active, the others as inactive.
SMILES,miR-122 inh
C[C@H]1CN([C@@H](C)CO)C(=O)c2cc(-c3ccccc3)cnc2O[C@@H]1CN(C)C(=O)Nc1ccc2c(c1)OCO2,1
COc1cccc(C2NC(=S)NC(C)=C2C(=O)c2ccccc2)c1OC (stereo not drawn),-147
C[C@@H]1CN([C@H](C)CO)S(=O)(=O)c2ccc(-c3ccncc3)cc2O[C@@H]1CN(C)C(=O)C1CC1,6
C[C@H](CO)N1C[C@H](C)[C@@H](CN(C)CC2CCOCC2)Oc2cc(C#Cc3cccnc3)ccc2S1(=O)=O,-36
COCC(C)n1c(SCC(=O)NC(=O)Cc2ccccc2)nc2ccccc2c1=O (stereo not drawn),-144
CCCNC(=O)N(C)C[C@H]1Oc2ncc(C#CCC(C)C)cc2C(=O)N([C@@H](C)CO)C[C@@H]1C,1
C[C@H](CO)N1C[C@H](C)[C@@H](CN(C)Cc2ccncc2)Oc2ncc(-c3cccc(F)c3)cc2C1=O,-3
COc1ccc(S(=O)(=O)NCc2ccco2)c2ccccc12,-96
C/C=C/c1ccc2c(c1)O[C@@H](CN(C)C(=O)c1ccc3c(c1)OCO3)[C@H](C)CN([C@H](C)CO)S2(=O)=O,-25
COc1ccccc1-c1cnc2c(c1)C(=O)N([C@@H](C)CO)C[C@@H](C)[C@@H](CN(C)Cc1ccc(C(=O)O)cc1)O2,-111
CN1c2ccc(-c3ccc(F)cc3)cc2[C@H]2[C@H](CCN2S(=O)(=O)c2cccc(F)c2)[C@H]1CO,-144
CCCCCNS(=O)(=O)c1cc2c3c(c1)CCC(=O)N3CCC2,-99
COc1ccc(NS(=O)(=O)c2ccc(OC)c3ccccc23)cn1,-356
CCOC(=O)CSc1nc2ccccc2c(=O)n1CC1CCC(C(=O)NCc2ccco2)CC1 (stereo not drawn),-138
COC(=O)c1ccc2c(c1)C(C)(C)C(/C=C/c1ccc(OC)c(OC)c1OC)=[N+]2C,40*
CO[C@@H]1CN(C)C(=O)c2cc(NC(=O)NC(C)C)ccc2OC[C@@H](C)N(C(=O)NC(C)C)C[C@H]1C,-7
Cc1ccc(S(=O)(=O)N(C)C[C@H]2Oc3cc(-c4cccc(F)c4)ccc3S(=O)(=O)N([C@H](C)CO)C[C@H]2C)cc1,-12
CNC(=O)C[C@@H]1CC[C@@H]2[C@H](COc3ccc(NC(=O)NC(C)C)cc3C(=O)N2C)O1,53*
CCN(CC)c1ccc(NC(=O)COc2ccccc2C#N)cc1S(=O)(=O)Nc1ccccc1OC,-288
COCC#Cc1cnc2c(c1)C(=O)N([C@@H](C)CO)C[C@@H](C)[C@@H](CN(C)C(=O)Nc1c(C)noc1C)O2,3
COCC#Cc1ccc2c(c1)O[C@@H](CN(C)C(=O)C1CCCCC1)[C@@H](C)CN([C@@H](C)CO)S2(=O)=O,-8
Cc1ccc(C2CN=NC23CCc2ccccc2C3=O)cc1 (stereo not drawn),51*
COc1ccccc1S(=O)(=O)N(C)C[C@@H]1Oc2cc(/C=C/c3ccccc3)ccc2S(=O)(=O)N([C@@H](C)CO)C[C@@H]1C,2
COc1ccc(NS(=O)(=O)c2cc(C)ccc2C)cc1,-539
CCC(=O)N(C)C[C@@H]1Oc2ncc(-c3cccc(OC)c3)cc2C(=O)N([C@@H](C)CO)C[C@@H]1C,7
SMILES,miR-122 inh
Cn1ncc2c(O/N=C(\N)c3ccc(C(F)(F)F)cc3)ncnc21,33*
O=C(Nc1cccc([N+](=O)[O-])c1)c1ccc(CSc2ccccc2)cc1,-119
COCC(=O)N(C)C[C@H]1Oc2ncc(/C=C/c3ccccc3)cc2C(=O)N([C@H](C)CO)C[C@@H]1C,4
C[C@H](CO)N1C[C@H](C)[C@H](CN(C)S(=O)(=O)c2ccc(C#N)cc2)Oc2ncc(C#Cc3ccccc3)cc2C1=O,8
CCOC(=O)CCS(=O)(=O)c1nc(-c2ccccc2)cc(C(F)(F)F)n1,51*
COc1ccc(NS(=O)(=O)c2cc(NC(=O)c3ccc(F)cc3)ccc2OC)cc1,-108
C[C@H](CO)N1C[C@H](C)[C@H](CN(C)C(=O)C2CCOCC2)Oc2cc(-c3ccc(C(=O)N(C)C)cc3)ccc2S1(=O)=O,4
CC(C)NC(=O)N(C)C[C@@H]1Oc2cc(-c3ccccc3)ccc2S(=O)(=O)N([C@@H](C)CO)C[C@@H]1C,-16
COCC(=O)N(C)C[C@H]1Oc2cc(-c3cncnc3)ccc2S(=O)(=O)N([C@@H](C)CO)C[C@H]1C,3
CN(C)CCNc1ncnc2c1sc1nc(N3CCOCC3)c3c(c12)CC(C)(C)SC3,56*
Clc1ccc2c(N/N=C/c3ccccc3Br)ccnc2c1,59*
CN1C(=O)c2cc(NC(=O)c3ccc(C(F)(F)F)cc3)ccc2OC[C@H]2O[C@H](CC(=O)NCc3ccc4c(c3)OCO4)CC[C@H]21,33*
C[C@@H]1CN([C@@H](C)CO)S(=O)(=O)c2ccc(/C=C/c3ccccc3)cc2O[C@@H]1CN(C)C(=O)NC1CCCCC1,41*
COc1ccccc1NS(=O)(=O)c1cc(NC(=O)CCC(=O)c2cccs2)ccc1Cl,-108
CNC(=S)Nc1ccc(N2CCCC2)c(S(=O)(=O)Nc2ccc(OC)cc2)c1,-109
S=C1NCCc2ccc(Cl)cc2C1c1ccccc1 (stereo not drawn),-91
C/C=C/c1cnc2c(c1)C(=O)N([C@@H](C)CO)C[C@@H](C)[C@H](CN(C)C(=O)Nc1cccc(OC)c1)O2,-15
C/C=C/c1ccc2c(c1)O[C@@H](CN(C)C(=O)c1ccc3c(c1)OCO3)[C@H](C)CN([C@@H](C)CO)S2(=O)=O,-31
C[C@H](CO)N1C[C@H](C)[C@@H](CN(C)CC2CCCCC2)Oc2c(NS(=O)(=O)c3cccs3)cccc2C1=O,33*
C[C@H](O)C#Cc1ccc2c(c1)O[C@@H](CN(C)C)[C@H](C)CN([C@H](C)CO)S2(=O)=O,-5
O=C(N/N=C/c1ccc(Cl)s1)C(O)c1ccccc1 (stereo not drawn),-123
COc1ccc(C(C(=O)NC2CCCCC2)N(C(=O)CCl)c2cccc(Cl)c2)cc1 (stereo not drawn),55*
COc1ccc(S(=O)(=O)N(C)C[C@@H]2Oc3c(NC(=O)Nc4ccccc4)cccc3C(=O)N([C@H](C)CO)C[C@H]2C)cc1,2
C[C@H](CO)N1C[C@H](C)[C@H](CN(C)Cc2ccc(C(=O)Nc3ccccc3N)cc2)Oc2ccc(NC(=O)CCC(F)(F)F)cc2CC1=O,-98
COCC#Cc1ccc2c(c1)O[C@H](CN(C)C(C)=O)[C@H](C)CN([C@H](C)CO)S2(=O)=O,4
SMILES,miR-122 inh
COc1ccc(NS(=O)(=O)c2ccc(N3CCOCC3)c(NC(=O)c3cccc(F)c3)c2)cc1,-190
CCC(=O)N(C)C[C@H]1Oc2cc(C#C[C@@H](C)O)ccc2S(=O)(=O)N([C@@H](C)CO)C[C@H]1C,1
CCOC(=O)/C(=N/Nc1ccc(Cl)cc1)S(=O)(=O)c1ccccc1,-94
CCC(=O)Nc1ccc2c(c1)OC[C@@H](C)N(C(=O)c1ccccc1F)C[C@@H](C)[C@H](OC)CN(C)C2=O,3
C[C@@H]1CN([C@H](C)CO)S(=O)(=O)c2ccc(C#Cc3ccncc3)cc2O[C@@H]1CN(C)C(=O)Nc1ccc2c(c1)OCO2,49*
C[C@H](CO)N1C[C@H](C)[C@H](CN(C)Cc2cncnc2)Oc2cc(C#C[C@@H](C)O)ccc2S1(=O)=O,3
CCCC#Cc1cnc2c(c1)C(=O)N([C@@H](C)CO)C[C@H](C)[C@@H](CN(C)Cc1cccnc1)O2,3
COc1cccc(NC(=O)N(C)C[C@@H]2Oc3ncc(C#Cc4ccccc4)cc3C(=O)N([C@@H](C)CO)C[C@@H]2C)c1,-2
